Screening results (PubChem BioAssay)
HT1080-NT tox – kills 2HG-producing HT-1080-NT fibrosarcoma cells; HT-1080-NT fibrosarcoma viability, CellTiter-Glo ATP luminescence, 48 h; Potency, µM (highest dose often 46.1 µM), without a hit: top-dose activity, negative = less viability, usual class: cytotoxic; actives 1.6% (n = 360,000);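 further: NT is the 2HG producing partner of a matched IDH1 knockdown line; potency means the concentration at half of the fitted maximal effect; 0% = DMSO-treated cells and -100% = media-only wells without cells; nearly all actives have a fitted effect of over 55% in size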
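A 48-hour cytotoxicity screen used HT-1080-NT cells plated 2 hours before compound delivery. ATP-based CellTiter-Glo luminescence measured viability, normalized to DMSO and no-cell controls.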
IL-1B inflam inh – inflammasome signaling inhibition, IL-1 beta readout; actives 4.7% (n = 360,000); activity change, % at 57.5 µM; THP-1 LPS/ATP IL-1B secretion, AlphaLISA, 16 h; active compounds read low; in the data active means activity change below about -50%; inconclusive means mostly about -30% to -49%
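Secreted IL-1B measured by AlphaLISA bead assay after 16 h compound exposure of THP-1 cells; compounds (final up to 57.5 uM) added 1 h before LPS (250 ng/mL) and ATP (1.25 mM) stimulation; lower signal means less secretion.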
TDP1 cell noCPT – qHTS for Inhibitors of human tyrosyl-DNA phosphodiesterase 1 (TDP1): qHTS in cells in absence of CPT. DT40 Tdp1-/- hTDP1 cells, no CPT, ATP luminescence, 48 h. Potency, µM (titrated, usually from 46.2 µM), for the others: top-dose activity change, negative = growth inhibition, usual class: inhibitors. actives 15% (n = 420,000). AID 686978, 2013; further: potency means the concentration at half of the fitted maximal effect; nearly all actives have a fitted effect of over 55% in size
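Compound effects on proliferation are scored in DT40 Tdp1-/-;hTDP1 cells in the absence of CPT. ATP levels (CellTiter-Glo luminescence) are recorded after a ≥48 hr, 37 °C incubation.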
HT1080 IDH1KD tx – HT-1080 IDH1 knockdown cell toxicity (counter line) | HT-1080 IDH1 knockdown viability, ATP luminescence, 48 h | Potency, µM (doses to about 46.1 µM), without a hit: at the top dose activity, negative = toxicity, most hits filed as cytotoxic | actives 2% (n = 360,000);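 further: potency means the concentration at half of the fitted maximal effect; 0% = DMSO wells and -100% = cell-free medium wells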
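IDH1KD HT-1080 cells, 750/well, RPMI + 5% FBS; compound pinned after 2 h settling; 48 h, 37 °C; CellTiter-Glo luminescence; % activity normalised to DMSO and no-cell wells; curves fitted, classed by r2 and efficacy.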
TDP1 cell CPT – DT40-hTDP1 cell growth loss with CPT; AID 686979; Potency, µM (series often up to 46.2 µM), without a hit: top-dose activity change, negative = growth inhibition, hits mostly inhibitors; chicken DT40 Tdp1-/-;hTDP1 cells + 20 nM CPT, ATP luminescence, 48 h; actives 12% (n = 420,000); further: potency means the concentration at half of the fitted maximal effect; nearly all actives have a fitted effect of over 55% in size
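Chicken DT40 Tdp1-/- cells stably complemented with human TDP1 were seeded at 400 cells/well in medium containing 20 nM camptothecin, exposed to pin-transferred compounds, and grown at 37 °C for at least 48 hr. Viability was read as ATP luminescence.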
The depositor's hits bear a star; ? = inconclusive; . = no result shown; [ ] = another dose, or the depositor's remark. An excerpt weighted towards active compounds, which were near 19% of everything screened. Unless noted, the call rests on the fitted dose curve; in most records, active means well fitted curve in the direction sought with a large enough effect; inconclusive means small, poorly fitted or top-dose-only effect, or another doubt; inactive means no such curve, though single readings can be large; an effect the other way counts as inactive or inconclusive. Unless noted, on the % scale 0 is the no-effect control and ±100 the full control effect.

SMILES	HT1080-NT tox	IL-1B inflam inh	TDP1 cell noCPT	HT1080 IDH1KD tx	TDP1 cell CPT
COc1cc(C(=O)N(C)CC2CCN(CCc3cccc(C(F)(F)F)c3)CC2)ccc1C	?	-86*	?	?	?
CCCC(=O)NCCc1ccc(S(N)(=O)=O)cc1	1%	0	-13%	0%	-7%
COC(=O)c1ccc(Oc2cc(C)nc(NCc3ccccc3)n2)cc1	2%	11	?	-4%	-29%
Oc1ccc(/C=N/Nc2nc(N3CCCC3)nc(N3CCCC3)n2)cc1O	-7%	34	5.8µM*	-14%	?
Cc1c(NC(=O)Nc2ccc(Cl)c(Cl)c2)sc(=S)n1C	?	-97*	?	?	26µM*
CCOC(=O)CCS(=O)(=O)c1nc(-c2ccccc2)cc(C(F)(F)F)n1	?	-99*	0.65µM*	5.2µM*	0.41µM*
COc1cc(-c2cnc3c(NC=O)cc(-c4ccc(N5CCN(C)CC5)cc4)cn23)cc(OC)c1OC	-5%	45	3.7µM*	?	3.3µM*
COc1ccc(C(=O)NC(=S)N2CCCCC2)cc1	0.56µM*	-13	?	0.79µM*	?
Cc1ccc(CNC(=O)c2ccc(NC(=O)CCS(=O)(=O)c3cccs3)cc2)cc1	-15%	-12	-21%	-7%	-7%
COc1cc(C(=O)OCC(=O)c2ccccc2)cc2c1OCCO2	-4%	-7	-8%	-3%	-2%
COc1ccc(Br)cc1/C=N/NS(=O)(=O)c1ccccc1	?	75	7.3µM*	?	18µM*
CCCC#Cc1ccc2c(c1)O[C@@H](CN(C)Cc1ccc3c(c1)OCO3)[C@H](C)CN([C@@H](C)CO)S2(=O)=O	?	-3	2.3µM*	?	7.3µM*
Cc1cc(C)c(S(=O)(=O)n2ccc(-c3ccc(OCCN(C)c4ccccn4)cc3)n2)c(C)c1	8%	18	?	5%	-3%
Cc1ccc(-n2ncc(C(=O)N3CCN(c4cccc(C)c4)C(C)C3)c2C2CCN(C(=O)OC(C)(C)C)CC2)cc1 (stereo not drawn)	.	.	23µM*	.	15µM*
C/C=C(\C)C(=O)OC1[C@H](OC(C)=O)C2(CO)C(CC1(C)C)C1=CCC3C4(C)CCC(O[C@@H]5O[C@H](C(=O)O)[C@@H](O[C@@H]6O[C@H](CO)[C@@H](O)[C@H](O)[C@H]6O)[C@H](O)[C@H]5O[C@H]5O[C@H](CO)[C@@H](O)[C@H](O)[C@H]5O)[C@](C)(CO)C4CCC3(C)[C@]1(C)C[C@H]2O (stereo partly drawn)	.	-105*	15µM*	.	12µM*
COc1ccc(CCNc2ncnc3onc(C)c23)c(OC)c1	.	.	0.52µM*	.	1.2µM*
COc1cccc(C(O)c2ncc(-c3cccc4ccccc34)[nH]2)c1 (stereo not drawn)	?	-8	9.2µM*	-13%	16µM*
CCN(CC(=O)Nc1ccc(NC(C)=O)cc1)C(=O)/C=C/c1ccco1	2%	4	0%	-2%	-28%
O=C(Nc1ccc2c(c1)OCO2)C1Cc2c(-c3ccc4c(c3)OCO4)ccnc2O1 (stereo not drawn)	?	-2	6.5µM*	4.1µM*	6.5µM*
COCCNc1nc(Oc2cncc(Cl)c2)c2sccc2n1	-6%	-27	?	-9%	?
Cc1ccc(C(O)c2ncc(-c3cccc4ccccc34)[nH]2)c(C)c1 (stereo not drawn)	?	-9	?	?	?
CC(C)(C)C(=O)/C(=C/c1ccncc1)n1cncn1	7.3µM*	-98*	1.6µM*	7.3µM*	3.3µM*
O=C(COC(=O)c1cc(S(=O)(=O)N2CCOCC2)ccc1Cl)c1ccc[nH]1	2%	-26	?	-7%	-5%
CCOc1cc2c(cc1OCC)C(c1ccc(OC)cc1)N(c1ccccc1)C(=O)C2 (stereo not drawn)	0%	-1	9%	-6%	-4%
Cc1ccc2c(=O)cc(C(=O)Nc3c(C)n(C)n(-c4ccccc4)c3=O)oc2c1C	.	.	-6%	.	2%
SMILES	HT1080-NT tox	IL-1B inflam inh	TDP1 cell noCPT	HT1080 IDH1KD tx	TDP1 cell CPT
O=C(O)c1ccc(NC2=C(N3CCOCC3)C(=O)c3ccccc3C2=O)cc1	-2%	0	?	5%	?
O=C(Cn1cc2ccccc2n1)N1CCOc2ccc(C(O)C3CCCCC3)cc2C1 (stereo not drawn)	.	.	?	.	-3%[9.04 µM]
CSCCC(NS(=O)(=O)c1ccc(C)cc1)C(=O)NC1CCCCCC1 (stereo not drawn)	0%	0	21µM*	7%	?
O=C(Sc1ccc(Cl)cc1)c1ccccn1	?	-83*	16µM*	23µM*	16µM*
COc1cccc(NC(=O)Cn2c(=O)n(-c3ccccc3)c(=O)c3sccc32)c1	-2%	-4	13µM*	-8%	?
O=C(CC1SC(=Nc2cccc3ccccc23)N(Cc2ccccn2)C1=O)Nc1ccccc1Br (stereo not drawn)	-14%	-4	2.3µM*	-24%	4.6µM*
O=C(NCc1ccco1)c1ccc2c(c1)N(Cc1ccccc1F)C(=O)c1ccccc1S2=O (stereo not drawn)	.	.	?	.	-19%
CCc1nc2ccc(C(=O)NCCN(C)C)cn2c1N(CC)CCOC	13%	-8	16%	?	-1%
O=C(Nc1cccc(C(F)(F)F)c1)c1cc(S(=O)(=O)N2CCCCC2)ccc1N1CCOCC1	-5%	?	18µM*	-2%	23µM*
Cc1c(Cl)ccc2sc(N3CCN(C(=O)CS(=O)(=O)c4ccccc4)CC3)nc12	.	.	4.1µM*	.	6.5µM*
COc1ccccc1NC(=S)NC1CCCCC1	5%	-16	-14%	15%	2%
CC(=O)CCc1ccc(OC(=O)c2cccnc2)cc1	16%	2	-3%	9%	-24%
Cc1ccc(NC(=O)CSc2nc3ccc(NC(=O)c4ccco4)cc3s2)c(C)c1	.	.	7.3µM*	.	16µM*
O=C(NCC1(c2ccccc2)CCCC1)c1ccc(Br)o1	2%	-21	23µM*	-3%	?
COc1ccc(CNC(=O)CN(Cc2ccco2)C(=O)CNS(=O)(=O)c2ccccc2)cc1	-14%	-67*	-25%	-20%	?
CC(C)c1ccccc1NS(=O)(=O)c1cccs1	-4%	48	3%	1%	-2%
Cc1ccc(-n2nnnc2SCC(=O)NCCc2ccccc2)cc1C	.	.	-9%	.	-17%
COc1ccc(CNC(=O)C2CCN(S(=O)(=O)c3cn(C)cn3)CC2)cc1	.	.	-2%	.	10%
O=C(NNS(=O)(=O)c1ccc(F)cc1)c1cccc(O)c1	7%	20	9%	23%	-5%
COc1ccc(S(=O)(=O)N2CCCCCC2)cc1NC(=O)Cc1cc(OC)c(OC)c(OC)c1	1%	0	?	-1%	-4%
CCC(=O)c1ccc(OCC(=O)c2ccc3c(c2)NC(=O)CO3)cc1	1%	-2	-21%	14%	-15%
CC(=O)c1ccc(Nc2nc(C)cc(C)n2)cc1	17%	-10	1%	20%	-7%
CCOc1ccc(-c2cc3nc(C4CCN(C(=O)OC(C)(C)C)CC4)c(C(=O)O)cn3n2)cc1	?	-22	?	?	?
